Holding throughout (assay): NCI-60 one-dose screen, 48 h (100 = growth as untreated, 0 = no growth, -100 = all killed)
One assay deals with NCI-H23 lung. Conditions: 10 µM unless noted.
The next assay has as its system NCI-H226 lung. The conditions noted are these: 10 µM unless noted.
The next assay has as its system NCI-H322M lung. The conditions noted are these: 10 µM unless noted.
A further assay deals with HOP-62 NSCLC. Conditions: 10 µM unless noted.
In the next assay the test system is NCI-H460 lung. The conditions noted are these: 10 µM unless noted.
Another assay concerns NCI-H522 lung. Conditions: 10 µM unless noted.
Another assay relates to A549/ATCC NSCLC. Conditions: 10 µM unless noted.
The next assay has as its system 786-0 renal. Conditions: 10 µM unless noted.
The test system of the next assay is COLO 205 colon. Conditions: 10 µM unless noted.
The next assay has as its system DU-145 prostate. The conditions noted are these: 10 µM unless noted.
The next assay concerns K-562 leukemia. Conditions: 10 µM unless noted.
The next assay concerns MALME-3M melanoma. Conditions: 10 µM unless noted.
In the next assay the test system is MDA-MB-231 breast. The conditions noted are these: 10 µM unless noted.
For a further assay, the system named is RXF 393 renal. Conditions: 10 µM unless noted.
The subject of a further assay is SF-268 CNS. The conditions noted are these: 10 µM unless noted.
In a further assay the test system is SF-295 CNS. Conditions: 10 µM unless noted.
In a further assay the test system is SF-539 CNS. The conditions noted are these: 10 µM unless noted.
The next assay deals with UACC-257 melanoma. Conditions: 10 µM.
Another assay has as its system M14 melanoma. Conditions: 10 µM unless noted.

About 83,000 compounds went through this panel and 20% of them were active in at least one assay; those are over-represented in the sample as a whole.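 Cells were grown in 96-well plates and exposed to the test compound at a single concentration for 48 hours; results are reported as percent growth, with values below 10 considered active.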 Unmarked numbers belong to inactive results. Calls of active or inactive are those of the source.

Eight compounds from PubChem BioAssay (NCI) can be followed below.

Regarding `NC(N)=NS(=O)(=O)c1ccc(N=NC2C(=O)NN(c3ccccc3)C2=O)cc1` (stereo unspecified), the growth in the assay with NCI-H23 lung was 93.5%; in the assay on NCI-H226 lung, 85.6%; with NCI-H322M lung, 101%; with HOP-62 NSCLC, 110%; in the assay with NCI-H460 lung, 101%; in the assay with NCI-H522 lung it was 104%. The growth with A549/ATCC NSCLC was 104%; with 786-0 renal, 100%; with COLO 205 colon, 113%; in the assay with DU-145 prostate, 104%; in the assay with K-562 leukemia, 107%; with MALME-3M melanoma, 101%. Also, the growth is 94.9% in the assay on MDA-MB-231 breast; 106% with RXF 393 renal; 102% in the assay with SF-268 CNS; 104% in the assay on SF-295 CNS; 94.8% with SF-539 CNS; 120% in the assay on UACC-257 melanoma. Moreover, in the assay on M14 melanoma, the growth is 99.5%.

As to `COc1cc2c3c(n(CCCN4CCCCC4)c(=O)c2cc1OC)-c1cc2c(cc1C3=O)OCO2`, the growth in the assay with NCI-H23 lung is -91.9% (active); in the assay with NCI-H226 lung it was -61.6% (active); in the assay with NCI-H322M lung, -96.4% (active); in the assay with HOP-62 NSCLC it was -71.4% (active); in the assay on NCI-H460 lung, -84.7% (active); in the assay with NCI-H522 lung, -80.2% (active). Besides, the growth in the assay on A549/ATCC NSCLC is -58.4% (active); in the assay with 786-0 renal, -55.9% (active); in the assay on COLO 205 colon it was -88.8% (active); in the assay with DU-145 prostate it was -92.2% (active); in the assay on MALME-3M melanoma, -78.5% (active); in the assay with MDA-MB-231 breast, -77.1% (active). For the same compound, the growth in the assay with RXF 393 renal was -73.9% (active); with SF-268 CNS it was -55.5% (active); with SF-295 CNS, -75.6% (active); in the assay on SF-539 CNS, -89.3% (active); in the assay with M14 melanoma, -89.5% (active).

Turning to `C#CCOc1ccccc1C(Nc1ccccc1)c1nnnn1C1CCCCC1` (stereo unspecified), the growth in the assay on NCI-H23 lung was 103%; with NCI-H226 lung it was 107%; with NCI-H322M lung it was 92.5%; in the assay with HOP-62 NSCLC it was 103%; with NCI-H460 lung, 103%; in the assay on NCI-H522 lung, 80.1%. For the same compound, the growth was 96% in the assay on A549/ATCC NSCLC; 88.3% with 786-0 renal; 112% in the assay on COLO 205 colon; 105% in the assay on DU-145 prostate; 77.5% in the assay on K-562 leukemia; 100% with MALME-3M melanoma. In addition, the growth in the assay with MDA-MB-231 breast is 96.1%; in the assay on RXF 393 renal, 113%; with SF-268 CNS it was 93.7%; with SF-295 CNS, 88.5%; in the assay with SF-539 CNS, 101%; in the assay with UACC-257 melanoma, 101%.

Take `CC1(C)CC[C@]2(C(=O)N3CCCN(CC#N)CC3)CC[C@]3(C)C(=CC[C@@H]4[C@@]5(C)CC[C@H](O)C(C)(C)[C@@H]5CC[C@]43C)[C@H]2C1`: the growth with NCI-H23 lung was 55.6%; in the assay with NCI-H226 lung, 71.1%; with NCI-H322M lung, 94.9%; in the assay with HOP-62 NSCLC, 70.8%; in the assay on NCI-H460 lung it was 16.8%; with NCI-H522 lung, 67.5%. The growth in the assay with A549/ATCC NSCLC was 39.1%; in the assay with 786-0 renal, 68.6%; in the assay with COLO 205 colon, -15.5% (active); in the assay with DU-145 prostate it was 78.5%; with K-562 leukemia it was 3.77% (active); with MALME-3M melanoma, 77.8%. The growth in the assay on MDA-MB-231 breast was 55.6%; in the assay with SF-268 CNS it was 69.2%; with SF-295 CNS, 91.7%; in the assay with SF-539 CNS it was 68.5%; in the assay with UACC-257 melanoma, 50.6%; in the assay on M14 melanoma it was 65.7%.

As to `Nc1nc(N)c2c(n1)NC(c1ccc(Cl)cc1)CC(c1ccc(Nc3nc(NCCO)nc(Nc4ccc(Cl)cc4)n3)cc1)=N2` (stereo unspecified), the growth is 33% with NCI-H23 lung; 81.8% in the assay with NCI-H226 lung; 55.6% in the assay with NCI-H322M lung; -63.7% (active) in the assay on HOP-62 NSCLC; -57.2% (active) in the assay with NCI-H460 lung; 25.2% with NCI-H522 lung. The growth in the assay with A549/ATCC NSCLC was 52%; with 786-0 renal, 28%; in the assay with COLO 205 colon, 67.4%; in the assay with DU-145 prostate, 0.35% (active); in the assay with K-562 leukemia, -25.2% (active); in the assay with MALME-3M melanoma, 68.9%. The growth was 53% in the assay on MDA-MB-231 breast; 43.6% in the assay on RXF 393 renal; 51.4% with SF-268 CNS; 47.5% in the assay on SF-295 CNS; 83.4% in the assay on SF-539 CNS; 107% with UACC-257 melanoma. Besides, the growth in the assay on M14 melanoma is 34.5%.

Regarding `O=C(COc1cccc2cccnc12)Nc1ccc(C(=O)/C=C/c2ccc(Cl)cc2)cc1`, the growth in the assay with NCI-H23 lung is 89.2%; with NCI-H226 lung, 94.6%; with NCI-H322M lung it was 99.1%; with HOP-62 NSCLC it was 108%; in the assay with NCI-H460 lung it was 102%; in the assay on NCI-H522 lung it was 85.2%. The growth in the assay on A549/ATCC NSCLC is 85.4%; in the assay on 786-0 renal, 99%; in the assay on COLO 205 colon, 108%; in the assay on DU-145 prostate, 88.7%; in the assay on K-562 leukemia it was 47.4%; in the assay with MALME-3M melanoma, 108%. Also, the growth was 93.4% with MDA-MB-231 breast; 92.5% with RXF 393 renal; 93.7% with SF-268 CNS; 91.6% in the assay with SF-295 CNS; 93.5% in the assay with SF-539 CNS; 99.8% in the assay on UACC-257 melanoma. In addition, the growth with M14 melanoma is 99.5%.

On to `CCCC(=O)NC(c1cccnc1)c1cc(C(C)=O)c2cccnc2c1O` (stereo unspecified), for which the growth was 48.6% in the assay on NCI-H23 lung; 25% in the assay with NCI-H226 lung; 26.9% with NCI-H322M lung; 26.2% in the assay with HOP-62 NSCLC; 12.1% with NCI-H460 lung; 18.6% with NCI-H522 lung. In addition, the growth in the assay with 786-0 renal is 32.2%; in the assay on COLO 205 colon, 15.6%; in the assay with DU-145 prostate, 39.9%; with K-562 leukemia, 32.2%; in the assay with MALME-3M melanoma, 38.8%; in the assay on MDA-MB-231 breast it was 36.9%. Also, the growth in the assay with RXF 393 renal was 31.7%; in the assay with SF-268 CNS, 27.2%; in the assay with SF-295 CNS, 13.9%; in the assay on SF-539 CNS it was 25.1%; in the assay with UACC-257 melanoma, 42.4%; in the assay on M14 melanoma it was 12.7%.

In the case of `CC(=O)NC(C)(C)C(=O)N1CCC[C@H]1C(=O)NC(C)(C)C(=O)N[C@@H](C)C(=O)NC(C)(C)C(=O)N[C@@H](C)C(=O)N[C@@H](CCC(N)=O)C(=O)NC(C)(C)C(=O)N[C@H](C(=O)NC(C)(C)C(=O)NCC(=O)N[C@@H](CC(C)C)C(=O)NC(C)(C)C(=O)N1CCC[C@H]1C(=O)N[C@H](C(=O)NC(C)(C)C(=O)NC(C)(C)C(=O)N[C@@H](CCC(N)=O)C(=O)N[C@@H](CCC(N)=O)C(=O)N[C@H](CO)Cc1ccccc1)C(C)C)C(C)C`, the growth with NCI-H23 lung was 41% [4.25 µM]; with NCI-H226 lung, 57.2% [4.25 µM]; in the assay with NCI-H322M lung it was 97.3% [4.25 µM]; in the assay with HOP-62 NSCLC it was 60.6% [4.25 µM]; in the assay with NCI-H460 lung, 74.1% [4.25 µM]; in the assay on NCI-H522 lung it was 48% [4.25 µM]. The growth in the assay with A549/ATCC NSCLC was 49.4% [4.25 µM]; in the assay on 786-0 renal, 97.4% [4.25 µM]; in the assay on COLO 205 colon, 46.7% [4.25 µM]; with DU-145 prostate, 62.9% [4.25 µM]; in the assay on K-562 leukemia it was 42.8% [4.25 µM]; with MALME-3M melanoma, 57.1% [4.25 µM]. Besides, the growth is 77.7% [4.25 µM] with MDA-MB-231 breast; 82.7% [4.25 µM] in the assay on RXF 393 renal; 64.3% [4.25 µM] with SF-268 CNS; 55.1% [4.25 µM] in the assay with SF-295 CNS; 62.2% [4.25 µM] in the assay with SF-539 CNS; 68.5% [4.25 µM] with M14 melanoma.
